Results on ten molecules are retold here after PubChem BioAssay (NCATS).

The structures appear in SMILES notation. Records with an inconclusive call do not appear. Activity calls are given as the source filed them. Unless noted, calls come from the whole dose curve; as a rule, active = well fitted curve in the direction sought with a large enough effect; inconclusive = small, poorly fitted or top-dose-only effect, or another doubt; inactive = no such curve, though single readings can be large; an effect the other way counts as inactive or inconclusive.

Test [1] addresses Thyrotropin-releasing hormone receptor (Homo sapiens) (UniProt P34981). The test can be described thus: qHTS for Small Molecule Agonists and Allosteric Enhancers of Human TRH Receptor: Validation Screen for Agonists (AID 493127;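 active = calcium activation more than 3 SD above the typical response in the agonist read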;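 note: intracellular calcium rise by fluo-8 fluorescence before TRH EC20 addition; 0% is about no effect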). The conditions noted are these: TRH receptor agonist cell assay; at 2 µM; stronger effect = higher value. An outline of the steps:
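Cells 2000/well, 10% FCS, 18 h 33.5C/5% CO2 → fluo-8 Ca dye, RT 30 min–1.5 h → FDSS baseline 10 × 1 s → compound added → 230 cycles (1 s/cycle) agonist mode. TRH controls.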
In general terms: qHTS replaces the single test concentration by a dilution series.

Test [2] in a line: Nrf2 qHTS screen for inhibitors: Validation (AID 493153; active = well fitted inhibition curve with a large enough effect in the main read-out, with a control signal flat, not every such curve was filed as active). The conditions noted are these: A549 ARE-Fluc reporter, 18-24 h; Potency: luciferase luminescence; viability change: measured here: cytotoxicity max response; luciferase luminescence, at 46.1 µM (top of the series). An outline of the steps: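 Luminescence from an ARE-firefly luciferase reporter in A549 cells gives Nrf2 inhibition; an earlier CellTiter-Fluor fluorescent read flags cytotoxicity. Cells in 5% FBS OPTI-MEM received compound dilution series for 18-24 h at 37°C.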

Test [3] in a line: qHTS for Inhibitors of Cell Surface uPA Generation: Validation Assay (AID 493164). Note: 0% is about no effect. The following applies: mouse cells, plasminogen activation; series mostly up to 38.3 µM. The method in brief:
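RAW 264.7 cells (4000/well) were plated overnight, then exposed for 18 h at 37 C, 5% CO2 to compounds in a 7-point 1:5 titration (2.45 nM–38.3 uM final). Intracellular ATP was read by ATP-Lite luminescence.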

Test [4] concerns the target Galactokinase (Homo sapiens) (UniProt P51570). As to the kind of experiment: qHTS Validation Assay for Inhibitors of Human Galactokinase (GALK) (AID 493189). Note: 0% is about no effect. The following applies: purified human GALK enzyme activity, qHTS 7-point titration; series mostly up to 57.5 µM. An outline of the steps:
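5 nM GALK / 100 uM galactose / 35 uM ATP, 20 mM HEPES pH8.0, 5 mM MgCl2, 60 mM NaCl, 1 mM DTT, 0.01% BSA (final). RT 1 h; Kinase-Glo Plus luminescence.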

A short description of test [5]: Validation screen for small molecules that induce DNA re-replication in SW480 colon adenocarcinoma cells (AID 504364). Note: 0% is about no effect. The conditions noted are these: DNA re-replication phenotype (high-content imaging); series mostly up to 46.1 µM. An outline of the steps: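 250 cells/well; compound pinned in; 48 hr, 37 C, 5% CO2; Hoechst added, 40 min; nuclear fluorescence imaged, 405 ex / 500-530 em; re-replication scored as increase in high-intensity nuclei.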

The target of test [6] is Peptidyl-prolyl cis-trans isomerase NIMA-interacting 1 (Homo sapiens) (UniProt Q13526). As to the kind of experiment: qHTS Validation Assay to Find Inhibitors of Pin1 (AID 504536; active = well fitted inhibition curve with a large enough effect in the polarisation, with a control signal flat, not every such curve was filed as active; the % refers to the polarisation;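 note: 0% = full Pin1 enzyme wells and -100% = no-enzyme wells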). The conditions noted are these: Pin1 fluorescence polarization peptide binding assay; series mostly up to 57.5 µM. The method in brief: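 Fluorescence polarization competition: compounds (titration) displace HiFluor-488-labeled Pin1-1b peptide from Pin1 (0.3 uM final) in pH 7.5 HEPES buffer with DTT, 10 min at room temperature; %Activity normalized to no-enzyme wells, curves fitted.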

The target of test [7] is Phosphoglycerate kinase, glycosomal (Trypanosoma brucei brucei) (UniProt P07378). As to the kind of experiment: qHTS Validation Assay to Find Inhibitors of Phosphoglycerate Kinase (AID 504547).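 Note: control wells lack PGK and mark full inhibition.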 The following applies: enzymatic PGK inhibition, coupled luminescence read-out; series mostly up to 57.5 µM. The method in brief:
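PGK activity was coupled to GAPDH (100nM final), which generates the unstable substrate 1,3-bisphosphoglycerate in-well. Reactions ran 60 minutes at room temperature in 100mM TEA pH 7.6, 5mM MgCl2, 0.01% Tween-20, then Kinase-Glo Plus luminescence was read.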

The target of test [8] is phosphoglycerate mutase (Leishmania major) (UniProt Q4Q090). The test can be described thus: qHTS Validation Assay to Find Inhibitors of Phosphoglycerate Mutase (AID 504548). Note: % is set by controls: 0 for no effect and ±100 for the full control effect. The following applies: biochemical enzyme activity; series mostly up to 57.5 µM. An outline of the steps:
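Lm PGAM 1.25nM final; 100 mM TEA pH 7.6, 5 mM MgCl2, 0.01% Tween-20; 45 min RT; Kinase-GloPlus, 10 min; end-point luminescence. Enzyme-free wells as negative controls.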

Test [9] deals with Ubiquitin carboxyl-terminal hydrolase 1 (Homo sapiens) (UniProt O94782). As to the kind of experiment: Inhibitors of USP1/UAF1: Pilot qHTS (AID 504865).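 Note: rhodamine fluorescence freed from ubiquitin-rhodamine substrate followed over time; top concentration of the series differs between compounds; % is set by controls: 0 for no effect and ±100 for the full control effect; nearly all actives have a fitted effect of over 35% in size.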 The conditions noted are these: purified USP1/UAF1, Ub-rhodamine cleavage fluorescence; series mostly up to 114 µM. An outline of the steps:
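In 50mM HEPES pH 7.8 containing 0.5mM EDTA, 1mM TCEP, 0.1 mg/ml BSA and 0.01% Tween-20, 1nM USP1/UAF1 is exposed to compound for 15 min, then Ub-Rho (150nM final) is added and fluorescence is read over time.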

Test [10] in a line: qHTS for Inhibitors of ATXN expression: Validation of Cytotoxic Assay (AID 588349). Note: % is set by controls: 0 for no effect and ±100 for the full control effect. The following applies: cytotoxicity counter-screen for ATXN expression inhibitors, cell viability; series mostly up to 57.1 µM. An outline of the steps: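 Read-out: ATP-based luminescence (CellTiter Glo) reflecting viability of HEK293 cells after 72 hr incubation at 37 degrees C with a concentration series of each compound.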

A short description of test [11]: qHTS for Inhibitors of ATXN expression: Validation (AID 588378). Note: % is set by controls: 0 for no effect and ±100 for the full control effect; nearly all actives have a fitted effect of over 75% in size. The following applies: cell-based ATXN2 expression reporter assay, luminescence; series mostly up to 57.1 µM. An outline of the steps: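 Compounds were pinned onto attached HEK293 cells carrying an ATXN2-firefly luciferase construct and incubated 24 hrs at 37 degrees C. Each well then received a fluorescent viability reagent followed by luciferase substrate for end-point luminescence.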

For test [12], the target named is Estrogen receptor (Homo sapiens) (UniProt P03372). The test can be described thus: qHTS assay for small molecule antagonists of estrogen receptor alpha signaling (AID 588513; active = well fitted curve in the direction sought with a large enough effect in the signal ratio, with a control signal flat, not every such curve was filed as active; the % refers to the signal ratio; note: % is set by controls: 0 for no effect and ±100 for the full control effect). The following applies: ER-alpha-UAS-bla HEK293, beta-lactamase ratio, antagonist mode; series mostly up to 76.9 µM. The method in brief: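 Fluorescence from CCF4 substrate after 2 h at room temperature gave reporter activity; cells had been exposed to compound and 0.5nM 17-beta-estradiol for 18 h at 37 C. Hill-equation fitting yielded IC50 and maximal response.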

Test [13] shares this target. The test can be described thus: qHTS assay for small molecule agonists of estrogen receptor alpha signaling (AID 588514; calls by dose curve;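 note: 0% = vehicle only and 100% = reference agonist; nearly all actives have a fitted effect of over 70% in size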). The conditions noted are these: ER-alpha-UAS-bla HEK293, beta-lactamase ratio, 18 h; series mostly up to 76.8 µM. An outline of the steps:
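Cells were plated at 5000/well, incubated 4 hrs at 37 C, dosed with compound titration series, incubated 18 hrs at 37 C, loaded with CCF4 dye for 2 hrs at RT, then fluorescence was read.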

Chain of Thyrotropin-releasing hormone receptor (Homo sapiens) (P34981 whole entry, looked up): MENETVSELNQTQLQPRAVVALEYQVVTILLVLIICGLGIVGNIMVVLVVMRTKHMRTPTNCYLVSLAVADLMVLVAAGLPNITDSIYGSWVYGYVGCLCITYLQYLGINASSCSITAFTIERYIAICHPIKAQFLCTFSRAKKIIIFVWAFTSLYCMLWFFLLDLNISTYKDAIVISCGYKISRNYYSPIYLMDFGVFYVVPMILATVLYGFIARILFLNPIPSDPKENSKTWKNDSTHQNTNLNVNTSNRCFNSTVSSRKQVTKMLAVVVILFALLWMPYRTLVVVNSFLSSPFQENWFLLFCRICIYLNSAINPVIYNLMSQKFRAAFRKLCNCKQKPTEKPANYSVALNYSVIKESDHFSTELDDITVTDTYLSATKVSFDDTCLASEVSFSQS
Chain of Phosphoglycerate kinase, glycosomal (Trypanosoma brucei brucei) (P07378 whole entry, looked up): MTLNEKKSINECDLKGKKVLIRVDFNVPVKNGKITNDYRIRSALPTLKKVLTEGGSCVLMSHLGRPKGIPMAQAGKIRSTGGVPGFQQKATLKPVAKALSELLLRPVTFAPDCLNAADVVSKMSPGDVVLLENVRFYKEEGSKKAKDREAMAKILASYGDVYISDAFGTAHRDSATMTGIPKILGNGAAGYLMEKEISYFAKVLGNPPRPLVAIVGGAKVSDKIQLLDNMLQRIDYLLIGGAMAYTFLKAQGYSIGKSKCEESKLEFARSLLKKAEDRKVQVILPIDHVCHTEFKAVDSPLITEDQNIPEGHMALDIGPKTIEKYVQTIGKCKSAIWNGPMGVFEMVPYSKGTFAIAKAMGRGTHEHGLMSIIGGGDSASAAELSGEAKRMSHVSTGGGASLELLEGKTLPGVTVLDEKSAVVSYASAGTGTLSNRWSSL
Chain of Galactokinase (Homo sapiens) (P51570 whole entry, looked up): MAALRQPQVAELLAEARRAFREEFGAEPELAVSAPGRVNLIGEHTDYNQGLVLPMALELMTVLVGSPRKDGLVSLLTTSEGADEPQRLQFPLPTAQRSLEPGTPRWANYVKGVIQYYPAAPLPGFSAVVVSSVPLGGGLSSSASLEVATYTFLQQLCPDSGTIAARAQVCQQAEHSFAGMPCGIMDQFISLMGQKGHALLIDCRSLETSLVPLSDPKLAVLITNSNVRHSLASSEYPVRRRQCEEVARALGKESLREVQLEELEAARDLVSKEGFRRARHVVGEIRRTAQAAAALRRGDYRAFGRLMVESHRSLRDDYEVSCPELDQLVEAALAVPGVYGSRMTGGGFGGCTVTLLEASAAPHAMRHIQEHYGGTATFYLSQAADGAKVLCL
Chain of Ubiquitin carboxyl-terminal hydrolase 1 (Homo sapiens) (O94782 whole entry, looked up): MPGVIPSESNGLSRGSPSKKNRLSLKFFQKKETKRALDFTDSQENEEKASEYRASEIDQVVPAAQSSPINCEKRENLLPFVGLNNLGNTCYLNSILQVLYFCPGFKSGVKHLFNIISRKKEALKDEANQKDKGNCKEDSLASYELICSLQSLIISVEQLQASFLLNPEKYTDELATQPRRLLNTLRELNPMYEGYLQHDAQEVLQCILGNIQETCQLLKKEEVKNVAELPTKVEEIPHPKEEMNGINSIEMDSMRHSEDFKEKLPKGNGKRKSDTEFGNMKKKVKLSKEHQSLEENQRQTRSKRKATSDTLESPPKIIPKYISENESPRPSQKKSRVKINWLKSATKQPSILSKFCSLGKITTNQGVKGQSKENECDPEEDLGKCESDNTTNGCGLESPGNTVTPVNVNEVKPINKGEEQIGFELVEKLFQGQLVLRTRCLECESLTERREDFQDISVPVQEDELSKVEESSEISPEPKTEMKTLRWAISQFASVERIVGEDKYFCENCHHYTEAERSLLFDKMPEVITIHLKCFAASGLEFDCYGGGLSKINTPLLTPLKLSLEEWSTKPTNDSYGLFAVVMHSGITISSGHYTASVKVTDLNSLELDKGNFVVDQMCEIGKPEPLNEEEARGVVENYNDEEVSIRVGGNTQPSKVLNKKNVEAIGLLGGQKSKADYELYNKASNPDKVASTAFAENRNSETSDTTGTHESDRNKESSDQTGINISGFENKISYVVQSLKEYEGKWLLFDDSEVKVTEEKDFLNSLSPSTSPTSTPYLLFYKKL
Chain of Peptidyl-prolyl cis-trans isomerase NIMA-interacting 1 (Homo sapiens) (Q13526 whole entry, looked up): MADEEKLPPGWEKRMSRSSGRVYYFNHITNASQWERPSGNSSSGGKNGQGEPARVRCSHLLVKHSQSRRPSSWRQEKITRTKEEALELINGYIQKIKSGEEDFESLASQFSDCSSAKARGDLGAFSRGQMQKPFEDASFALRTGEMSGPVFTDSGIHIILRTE
Chain of phosphoglycerate mutase (Leishmania major) (Q4Q090 1-553): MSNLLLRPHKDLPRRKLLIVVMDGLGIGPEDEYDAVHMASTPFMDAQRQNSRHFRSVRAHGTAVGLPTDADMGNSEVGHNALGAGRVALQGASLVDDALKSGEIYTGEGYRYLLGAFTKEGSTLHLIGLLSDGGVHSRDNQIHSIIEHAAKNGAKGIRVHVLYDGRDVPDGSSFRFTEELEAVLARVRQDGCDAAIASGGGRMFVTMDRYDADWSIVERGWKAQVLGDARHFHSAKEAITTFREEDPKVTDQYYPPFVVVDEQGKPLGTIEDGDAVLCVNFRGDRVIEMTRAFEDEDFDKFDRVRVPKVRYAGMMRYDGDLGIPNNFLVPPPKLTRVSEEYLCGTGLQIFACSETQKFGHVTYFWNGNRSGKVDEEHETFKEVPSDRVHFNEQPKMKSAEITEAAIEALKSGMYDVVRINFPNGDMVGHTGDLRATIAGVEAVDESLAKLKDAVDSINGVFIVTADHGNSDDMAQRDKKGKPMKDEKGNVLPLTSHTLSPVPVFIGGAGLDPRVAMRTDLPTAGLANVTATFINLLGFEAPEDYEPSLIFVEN
Chain of Estrogen receptor (Homo sapiens) (P03372 whole entry, looked up): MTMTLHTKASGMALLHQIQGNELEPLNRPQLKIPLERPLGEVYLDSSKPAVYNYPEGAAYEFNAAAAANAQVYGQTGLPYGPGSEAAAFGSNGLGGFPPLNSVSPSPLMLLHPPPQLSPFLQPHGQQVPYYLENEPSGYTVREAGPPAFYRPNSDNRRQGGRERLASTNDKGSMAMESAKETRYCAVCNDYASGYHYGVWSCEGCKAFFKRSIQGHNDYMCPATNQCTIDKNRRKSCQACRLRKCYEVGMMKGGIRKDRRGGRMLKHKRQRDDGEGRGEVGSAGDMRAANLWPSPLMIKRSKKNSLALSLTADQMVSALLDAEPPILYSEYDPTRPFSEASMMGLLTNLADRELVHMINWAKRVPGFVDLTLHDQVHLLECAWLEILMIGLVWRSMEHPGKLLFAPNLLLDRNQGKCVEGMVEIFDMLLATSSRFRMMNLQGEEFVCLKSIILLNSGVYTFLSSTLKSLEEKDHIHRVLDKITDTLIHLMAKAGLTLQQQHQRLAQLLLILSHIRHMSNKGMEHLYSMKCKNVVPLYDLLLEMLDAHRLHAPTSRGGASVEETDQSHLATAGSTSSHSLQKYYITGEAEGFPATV

For `NC(Cc1ccc(Cl)cc1)C(=O)O` (configuration not stated), in test [1], the activation is 0.75% (inactive). The Potency result in [2], in [9], in test [10] and in test [11] was “inactive” in each case. Besides, the viability change in [2] was -1.14%. In addition, the molecule was classed as inactive in test [3], in test [4], in [5], in test [6], in test [7] and in test [8].

With `CCn1cc(C(=O)O)c(=O)c2cc3c(cc21)OCO3`, the activation in test [1] was -0.375% (inactive). Moreover, the Potency entry in test [2], in [9] and in [11] was “inactive” throughout. In [2], the viability change is -3.79%. In addition, the result in [3], in test [4], in test [5], in test [6], in [7] and in test [8] was inactive.

For the molecule `CCn1ccnc1CC1COc2ccccc2O1` (configuration not stated), in test [1], the activation is 1.56% (inactive). The Potency entry in test [2], in test [9], in test [10] and in [11] was “inactive” throughout. Besides, the viability change in test [2] was -1.46%. For the same molecule, the outcome in [3], in test [4], in test [5], in [6], in [7] and in test [8] was inactive.

`Cc1nc2ccccn2c(=O)c1CCN1CCC(C(=O)c2ccc(F)cc2)CC1`: in test [1], the activation is 1.44% (inactive). Moreover, the Potency result in [2], in test [9], in test [10] and in [11] was “inactive” in each case. In test [2], the viability change was -13.1%. The outcome in test [3], in test [4], in [5], in test [6], in test [7] and in [8] was inactive.

On to `CC(=O)Nc1nnc(S(N)(=O)=O)s1`, for which, in test [1], the activation is 1.38% (inactive). Besides, the Potency entry in test [2], in test [9], in test [10], in [11] and in test [13] was “inactive” in each case. For the same molecule, in test [2], the viability change was found to be 3.35%. Also, the outcome in test [3], in [4], in test [5], in [6], in test [7] and in test [8] was inactive. The result in [12] was inactive.

With `NC/C=C/C(=O)O`, in test [1], the activation is 0.688% (inactive). Moreover, the Potency entry in [2], in [9], in test [10] and in [11] was “inactive” throughout. In addition, the viability change in test [2] is -0.253%. The call in test [3], in test [4], in test [5], in test [6], in test [7] and in test [8] was inactive.

As for `Cc1ccc(=O)n(-c2ccccc2)c1`, the activation in test [1] was 0.875% (inactive). Besides, the Potency entry in [2], in [9] and in test [11] was “inactive” in each case. Besides, the viability change in test [2] was -2.33%. For the same molecule, the result in test [3], in [4], in test [5], in test [6], in test [7] and in test [8] was inactive.

`CCN1CCC[C@H]1CNC(=O)c1c(O)c(Cl)cc(Cl)c1OC`: the activation in [1] is 0.938% (inactive). Moreover, the Potency entry in test [2], in [9] and in test [11] was “inactive” in each case. Further, the viability change in [2] was -0.523%. Further, the result in test [3], in test [4], in test [5], in test [6], in test [7] and in [8] was inactive.

Regarding `CN(C)CC/C=C1\c2ccccc2COc2ccccc21`, the activation in [1] is 2.94% (inactive). Moreover, the Potency result in test [2], in test [9] and in test [10] was “inactive” each time. In test [2], the viability change is 10.6%. In addition, the result in [3], in [4], in test [5], in [6], in test [7] and in test [8] was inactive.

In the case of `CCN1CCc2nc(N)oc2CC1`, in test [1], the activation was 0.875% (inactive). The Potency entry in [2], in test [9] and in [11] was “inactive” each time. Moreover, in test [2], the viability change is -0.627%. In addition, the molecule was called inactive in test [3], in test [4], in [5], in test [6], in test [7] and in [8].
